# Source: PMC11062922 (Nature Chemical Biology, 2023)
# Like-named read-outs stand apart in the source and are kept apart here.
# What was measured:
# Details in all cases: read-out: apparent Kd, n = 1
# [1] = system: MAPK10
# [2] = system: PBK
# [3] = system: PDGFRB
# [4] = system: PRKAA1
# [5] = compound concentrations:100 nM and 1000 nM (sheet 'Lestaurtinib' of Supplementary Table 1),run:Lestaurtinib_02584_R1,Plate:MR017
# [6] = compound concentrations:100 nM and 1000 nM (sheet 'Lestaurtinib' of Supplementary Table 1),run:Lestaurtinib_02584_R3,Plate:MR017
# [7] = compound concentrations:100 nM and 1000 nM (sheet 'Lestaurtinib' of Supplementary Table 1),run:Lestaurtinib_02601_R1,Plate:MR018
# [8] = compound concentrations:100 nM and 1000 nM (sheet 'Lestaurtinib' of Supplementary Table 1),run:Lestaurtinib_02606_R3,Plate:MR019
# [9] = compound concentrations:100 nM and 1000 nM (sheet 'Lestaurtinib' of Supplementary Table 1),run:Lestaurtinib_02724_R2,Plate:MR021
# [10] = compound concentrations:100 nM and 1000 nM (sheet 'Lestaurtinib' of Supplementary Table 1),run:Lestaurtinib_02741_R2,Plate:MR023
# [11] = compound concentrations:100 nM and 1000 nM (sheet 'Lestaurtinib' of Supplementary Table 1),run:Lestaurtinib_02748_R3,Plate:MR024
# [12] = compound concentrations:100 nM and 1000 nM (sheet 'Lestaurtinib' of Supplementary Table 1),run:Lestaurtinib_02766_R1,Plate:MR027
# [13] = compound concentrations:100 nM and 1000 nM (sheet 'Lestaurtinib' of Supplementary Table 1),run:Lestaurtinib_02795_R3,Plate:MR022
# [14] = compound concentrations:100 nM and 1000 nM (sheet 'Lestaurtinib' of Supplementary Table 1),run:Lestaurtinib_02896_R3,Plate:MR030
# [15] = compound concentrations:100 nM and 1000 nM (sheet 'Lestaurtinib' of Supplementary Table 1),run:Lestaurtinib_03172_R1,Plate:MR031
# [16] = compound concentrations:100 nM and 1000 nM (sheet 'Lestaurtinib' of Supplementary Table 1),run:Lestaurtinib_03172_R2,Plate:MR031
# [17] = compound concentrations:100 nM and 1000 nM (sheet 'Lestaurtinib' of Supplementary Table 1),run:Lestaurtinib_03252_R1,Plate:MR032
# [18] = compound concentrations:100 nM and 1000 nM (sheet 'Lestaurtinib' of Supplementary Table 1),run:Lestaurtinib_03252_R2,Plate:MR032
# [19] = compound concentrations:100 nM and 1000 nM (sheet 'Lestaurtinib' of Supplementary Table 1),run:Lestaurtinib_03260_R2,Plate:MR033
# [20] = compound concentrations:100 nM and 1000 nM (sheet 'Lestaurtinib' of Supplementary Table 1),run:Lestaurtinib_02381_R2,Plate:MR004
# [21] = compound concentrations:100 nM and 1000 nM (sheet 'Lestaurtinib' of Supplementary Table 1),run:Lestaurtinib_02741_R1,Plate:MR023
# [22] = compound concentrations:100 nM and 1000 nM (sheet 'Lestaurtinib' of Supplementary Table 1),run:Lestaurtinib_02896_R2,Plate:MR030
# [23] = compound concentrations:100 nM and 1000 nM (sheet 'Lestaurtinib' of Supplementary Table 1),run:Lestaurtinib_02381_R1,Plate:MR004
substance,measurement,setting,value
Lestaurtinib,potency estimated from few doses,"[1]; compound concentrations:100 nM and 1000 nM (sheet 'Lestaurtinib' of Supplementary Table 1),run:Lestaurtinib_02572_R1,Plate:MR015",896 nM
same,potency estimated from few doses,"[1]; compound concentrations:100 nM and 1000 nM (sheet 'Lestaurtinib' of Supplementary Table 1),run:Lestaurtinib_02577_R2,Plate:MR016",636 nM
same,potency estimated from few doses,"[1]; compound concentrations:100 nM and 1000 nM (sheet 'Lestaurtinib' of Supplementary Table 1),run:Lestaurtinib_02577_R3,Plate:MR016",743 nM
same,potency estimated from few doses,[1]; [5],744 nM
same,potency estimated from few doses,[1]; [6],692 nM
same,potency estimated from few doses,[1]; [7],819 nM
same,potency estimated from few doses,[1]; [8],845 nM
same,potency estimated from few doses,"[1]; compound concentrations:100 nM and 1000 nM (sheet 'Lestaurtinib' of Supplementary Table 1),run:Lestaurtinib_02624_R1,Plate:MR020",802 nM
same,potency estimated from few doses,"[1]; compound concentrations:100 nM and 1000 nM (sheet 'Lestaurtinib' of Supplementary Table 1),run:Lestaurtinib_02624_R2,Plate:MR020",1320 nM
same,potency estimated from few doses,"[1]; compound concentrations:100 nM and 1000 nM (sheet 'Lestaurtinib' of Supplementary Table 1),run:Lestaurtinib_02624_R3,Plate:MR020",818 nM
same,potency estimated from few doses,"[1]; compound concentrations:100 nM and 1000 nM (sheet 'Lestaurtinib' of Supplementary Table 1),run:Lestaurtinib_02724_R1,Plate:MR021",870 nM
same,potency estimated from few doses,[1]; [9],518 nM
same,potency estimated from few doses,"[1]; compound concentrations:100 nM and 1000 nM (sheet 'Lestaurtinib' of Supplementary Table 1),run:Lestaurtinib_02724_R3,Plate:MR021",573 nM
same,potency estimated from few doses,[1]; [10],929 nM
same,potency estimated from few doses,"[1]; compound concentrations:100 nM and 1000 nM (sheet 'Lestaurtinib' of Supplementary Table 1),run:Lestaurtinib_02748_R1,Plate:MR024",747 nM
same,potency estimated from few doses,"[1]; compound concentrations:100 nM and 1000 nM (sheet 'Lestaurtinib' of Supplementary Table 1),run:Lestaurtinib_02748_R2,Plate:MR024",824 nM
same,potency estimated from few doses,[1]; [11],1610 nM
same,potency estimated from few doses,"[1]; compound concentrations:100 nM and 1000 nM (sheet 'Lestaurtinib' of Supplementary Table 1),run:Lestaurtinib_02765_R1,Plate:MR026",795 nM
same,potency estimated from few doses,"[1]; compound concentrations:100 nM and 1000 nM (sheet 'Lestaurtinib' of Supplementary Table 1),run:Lestaurtinib_02765_R3,Plate:MR026",501 nM
same,potency estimated from few doses,[1]; [12],1530 nM
same,potency estimated from few doses,[1]; [13],886 nM
same,potency estimated from few doses,"[1]; compound concentrations:100 nM and 1000 nM (sheet 'Lestaurtinib' of Supplementary Table 1),run:Lestaurtinib_02802_R2,Plate:MR029",1410 nM
same,potency estimated from few doses,"[1]; compound concentrations:100 nM and 1000 nM (sheet 'Lestaurtinib' of Supplementary Table 1),run:Lestaurtinib_02896_R1,Plate:MR030",532 nM
same,potency estimated from few doses,[1]; [14],592 nM
same,potency estimated from few doses,[1]; [15],784 nM
same,potency estimated from few doses,[1]; [16],591 nM
same,potency estimated from few doses,[1]; [17],932 nM
same,potency estimated from few doses,[1]; [18],717 nM
same,potency estimated from few doses,[1]; [19],671 nM
same,potency estimated from few doses,"[2]; compound concentrations:100 nM and 1000 nM (sheet 'Lestaurtinib' of Supplementary Table 1),run:Lestaurtinib_02364_R3,Plate:MR002",2310 nM
same,potency estimated from few doses,[2]; [20],1820 nM
same,potency estimated from few doses,"[2]; compound concentrations:100 nM and 1000 nM (sheet 'Lestaurtinib' of Supplementary Table 1),run:Lestaurtinib_02606_R1,Plate:MR019",1970 nM
same,potency estimated from few doses,[2]; [8],2120 nM
same,potency estimated from few doses,[2]; [21],1530 nM
same,potency estimated from few doses,[2]; [11],1440 nM
same,potency estimated from few doses,[2]; [12],1690 nM
same,potency estimated from few doses,"[2]; compound concentrations:100 nM and 1000 nM (sheet 'Lestaurtinib' of Supplementary Table 1),run:Lestaurtinib_02766_R3,Plate:MR027",1760 nM
same,potency estimated from few doses,[2]; [22],1580 nM
same,potency estimated from few doses,[2]; [14],1970 nM
same,potency estimated from few doses,[2]; [15],1810 nM
same,potency estimated from few doses,"[2]; compound concentrations:100 nM and 1000 nM (sheet 'Lestaurtinib' of Supplementary Table 1),run:Lestaurtinib_03172_R3,Plate:MR031",1840 nM
same,potency estimated from few doses,"[3]; compound concentrations:100 nM and 1000 nM (sheet 'Lestaurtinib' of Supplementary Table 1),run:Lestaurtinib_02364_R1,Plate:MR002",2200 nM
same,potency estimated from few doses,[3]; [23],1570 nM
same,potency estimated from few doses,"[3]; compound concentrations:100 nM and 1000 nM (sheet 'Lestaurtinib' of Supplementary Table 1),run:Lestaurtinib_02407_R3,Plate:MR005",428 nM
same,potency estimated from few doses,"[3]; compound concentrations:100 nM and 1000 nM (sheet 'Lestaurtinib' of Supplementary Table 1),run:Lestaurtinib_02437_R2,Plate:MR007",717 nM
same,potency estimated from few doses,"[3]; compound concentrations:100 nM and 1000 nM (sheet 'Lestaurtinib' of Supplementary Table 1),run:Lestaurtinib_02437_R3,Plate:MR007",1300 nM
same,potency estimated from few doses,"[3]; compound concentrations:100 nM and 1000 nM (sheet 'Lestaurtinib' of Supplementary Table 1),run:Lestaurtinib_02438_R2,Plate:MR008",2020 nM
same,potency estimated from few doses,"[3]; compound concentrations:100 nM and 1000 nM (sheet 'Lestaurtinib' of Supplementary Table 1),run:Lestaurtinib_02438_R3,Plate:MR008",1360 nM
same,potency estimated from few doses,"[3]; compound concentrations:100 nM and 1000 nM (sheet 'Lestaurtinib' of Supplementary Table 1),run:Lestaurtinib_02443_R1,Plate:MR009",1570 nM
same,potency estimated from few doses,"[3]; compound concentrations:100 nM and 1000 nM (sheet 'Lestaurtinib' of Supplementary Table 1),run:Lestaurtinib_02443_R3,Plate:MR009",279 nM
same,potency estimated from few doses,"[3]; compound concentrations:100 nM and 1000 nM (sheet 'Lestaurtinib' of Supplementary Table 1),run:Lestaurtinib_02473_R1,Plate:MR010",982 nM
same,potency estimated from few doses,"[3]; compound concentrations:100 nM and 1000 nM (sheet 'Lestaurtinib' of Supplementary Table 1),run:Lestaurtinib_02487_R1,Plate:MR012",998 nM
same,potency estimated from few doses,"[3]; compound concentrations:100 nM and 1000 nM (sheet 'Lestaurtinib' of Supplementary Table 1),run:Lestaurtinib_02496_R1,Plate:MR013",1610 nM
same,potency estimated from few doses,"[3]; compound concentrations:100 nM and 1000 nM (sheet 'Lestaurtinib' of Supplementary Table 1),run:Lestaurtinib_02496_R3,Plate:MR013",1530 nM
same,potency estimated from few doses,"[3]; compound concentrations:100 nM and 1000 nM (sheet 'Lestaurtinib' of Supplementary Table 1),run:Lestaurtinib_02566_R2,Plate:MR014",1700 nM
same,potency estimated from few doses,"[3]; compound concentrations:100 nM and 1000 nM (sheet 'Lestaurtinib' of Supplementary Table 1),run:Lestaurtinib_02566_R3,Plate:MR014",1620 nM
same,potency estimated from few doses,"[3]; compound concentrations:100 nM and 1000 nM (sheet 'Lestaurtinib' of Supplementary Table 1),run:Lestaurtinib_02577_R1,Plate:MR016",1800 nM
same,potency estimated from few doses,[3]; [5],1790 nM
same,potency estimated from few doses,"[3]; compound concentrations:100 nM and 1000 nM (sheet 'Lestaurtinib' of Supplementary Table 1),run:Lestaurtinib_02584_R2,Plate:MR017",1590 nM
same,potency estimated from few doses,[3]; [6],1990 nM
same,potency estimated from few doses,[3]; [7],1820 nM
same,potency estimated from few doses,"[3]; compound concentrations:100 nM and 1000 nM (sheet 'Lestaurtinib' of Supplementary Table 1),run:Lestaurtinib_02601_R2,Plate:MR018",1400 nM
same,potency estimated from few doses,"[3]; compound concentrations:100 nM and 1000 nM (sheet 'Lestaurtinib' of Supplementary Table 1),run:Lestaurtinib_02601_R3,Plate:MR018",1970 nM
same,potency estimated from few doses,[3]; [9],749 nM
same,potency estimated from few doses,[3]; [21],1370 nM
same,potency estimated from few doses,[3]; [10],1340 nM
same,potency estimated from few doses,"[3]; compound concentrations:100 nM and 1000 nM (sheet 'Lestaurtinib' of Supplementary Table 1),run:Lestaurtinib_02741_R3,Plate:MR023",1830 nM
same,potency estimated from few doses,"[3]; compound concentrations:100 nM and 1000 nM (sheet 'Lestaurtinib' of Supplementary Table 1),run:Lestaurtinib_02768_R3,Plate:MR028",1580 nM
same,potency estimated from few doses,"[3]; compound concentrations:100 nM and 1000 nM (sheet 'Lestaurtinib' of Supplementary Table 1),run:Lestaurtinib_02795_R1,Plate:MR022",1320 nM
same,potency estimated from few doses,[3]; [13],1600 nM
same,potency estimated from few doses,"[3]; compound concentrations:100 nM and 1000 nM (sheet 'Lestaurtinib' of Supplementary Table 1),run:Lestaurtinib_02802_R1,Plate:MR029",1590 nM
same,potency estimated from few doses,"[3]; compound concentrations:100 nM and 1000 nM (sheet 'Lestaurtinib' of Supplementary Table 1),run:Lestaurtinib_02802_R3,Plate:MR029",1930 nM
same,potency estimated from few doses,[3]; [22],849 nM
same,potency estimated from few doses,[3]; [14],573 nM
same,potency estimated from few doses,[3]; [15],1130 nM
same,potency estimated from few doses,[3]; [16],754 nM
same,potency estimated from few doses,[3]; [17],1320 nM
same,potency estimated from few doses,[3]; [18],970 nM
same,potency estimated from few doses,"[3]; compound concentrations:100 nM and 1000 nM (sheet 'Lestaurtinib' of Supplementary Table 1),run:Lestaurtinib_03260_R1,Plate:MR033",1570 nM
same,potency estimated from few doses,[3]; [19],1930 nM
same,potency estimated from few doses,"[4]; compound concentrations:100 nM and 1000 nM (sheet 'Lestaurtinib' of Supplementary Table 1),run:Lestaurtinib_02339_R2,Plate:MR001",860 nM
same,potency estimated from few doses,"[4]; compound concentrations:100 nM and 1000 nM (sheet 'Lestaurtinib' of Supplementary Table 1),run:Lestaurtinib_02339_R3,Plate:MR001",1330 nM
same,potency estimated from few doses,"[4]; compound concentrations:100 nM and 1000 nM (sheet 'Lestaurtinib' of Supplementary Table 1),run:Lestaurtinib_02364_R2,Plate:MR002",936 nM
same,potency estimated from few doses,"[4]; compound concentrations:100 nM and 1000 nM (sheet 'Lestaurtinib' of Supplementary Table 1),run:Lestaurtinib_02367_R3,Plate:MR003",951 nM
same,potency estimated from few doses,[4]; [23],919 nM
same,potency estimated from few doses,[4]; [20],900 nM
